The text below walks through data of ChEMBL document CHEMBL3433997, “St. Jude Leishmania screening dataset” (2016).

Structures are written as SMILES.

Usually inhibition stands for the change of the read-out against control, counted positive when it falls.

In one test the target is Solute carrier family 2, facilitated glucose transporter member 1 (Homo sapiens) (UniProt P11166). The experiment in a line: ST_JUDE_LEISH: Cytotoxicity at 2uM final concentration against transgenic Leishmania Mexicana promastigotes LmGLUT1 that are glucose transport deficient and complemented with the human glucose transporter GLUT1. Activity is measured by DNA content using SYBR green in vitro. It is filed as functional.
Sequence of Solute carrier family 2, facilitated glucose transporter member 1 (Homo sapiens) (P11166 whole entry): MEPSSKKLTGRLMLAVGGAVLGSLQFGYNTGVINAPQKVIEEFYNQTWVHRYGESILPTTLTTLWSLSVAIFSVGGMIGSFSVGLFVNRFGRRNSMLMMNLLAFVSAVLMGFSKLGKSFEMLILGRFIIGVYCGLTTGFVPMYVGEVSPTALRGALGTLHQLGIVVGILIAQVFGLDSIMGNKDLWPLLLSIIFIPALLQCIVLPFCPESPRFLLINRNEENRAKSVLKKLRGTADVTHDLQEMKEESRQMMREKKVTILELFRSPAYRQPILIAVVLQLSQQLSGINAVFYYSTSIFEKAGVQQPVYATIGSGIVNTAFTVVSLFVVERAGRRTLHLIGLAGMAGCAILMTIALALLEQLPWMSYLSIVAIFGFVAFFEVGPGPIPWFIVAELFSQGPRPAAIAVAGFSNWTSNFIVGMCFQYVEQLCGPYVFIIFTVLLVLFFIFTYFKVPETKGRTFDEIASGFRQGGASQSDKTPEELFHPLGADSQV
`Cc1cccc2nc(-c3ccc(-c4ccc(NC(=O)CN5CCN(C)CC5)cc4)s3)[nH]c12`: the inhibition was -0.59%.

On to `O=C(/C=C/c1cccc(Br)c1)NCCCCCN1CCC(c2c[nH]c3ccccc23)CC1`, for which the inhibition was found to be 3.71%.

For the compound `CC(C)CNCc1ccc(-c2ccc(CN(CCCN3CCN(C)CC3)C(=O)/C=C/c3ccccc3)cc2)cc1`, the inhibition worked out at 8.73%.

On to `CN1CCN(C(=O)CN2CCC3(CCC2=O)NC(=O)c2ccccc2O3)CC1` (stereo not given), for which the inhibition is 3.76%.

As for `CCOC(=O)C(C)(C)Oc1ccc(C(=C2CC(C)(C)CC(C)(C)C2)c2ccc(O)cc2)cc1`, the inhibition was 4.11%.

Consider `CC1CC(C)CN(CCCNc2ccc(C(=O)Nc3ccc(C(F)(F)F)cc3)cc2[N+](=O)[O-])C1` (stereo not given), for which the inhibition came to 3.92%.

Regarding `CC(C)C[C@H]1c2[nH]c3ccc(Cl)cc3c2CCN1C(=O)CCc1ccccc1`, the inhibition was determined as 3.74%.

Regarding `CCOc1ccc2[nH]c(C)cc(=NN=Cc3cccnc3)c2c1`, the inhibition was determined as 8.63%.

`CN(C)c1cccc2c1nc(-c1ccc3c(c1)CCO3)n2CCNCc1ccccc1`: the inhibition is 11.7%.

As for `CCCS(=O)(=O)N1CCC(CO)(Cc2ccccc2C(F)(F)F)CC1`, the inhibition was found to be 2.81%.

Consider `CCN(CC)CCN(Cc1ccc(-c2ccc(C(F)(F)F)cc2)cc1)C(=O)Cn1c(/C=C/c2ccco2)nc(=O)c2ccccc21`, for which the inhibition was -0.7%.

`N#Cc1cc([N+](=O)[O-])ccc1-n1nc(C(N)=O)n(Cc2cccc(F)c2)c1=S`: the inhibition amounted to 11.3%.

Consider `C=C(C)Cn1cc(C2CCN(CCCCNC(=O)c3sc(-c4ccc(Cl)cc4Cl)nc3CO)CC2)c2ccccc21`, for which the inhibition was -1.31%.

Consider `CC(C)CC(NC(=O)c1ccc(F)cc1)C(=O)N[C@H](/C=N/N1CCNC1=O)CC(C)C` (stereo not given in full), for which the inhibition was 3.16%.

With `O=C(NCCCCCN1CCC(c2c[nH]c3ccccc23)CC1)Nc1ccc(I)c(Cl)c1`, the inhibition is 7.04%.

Take `Oc1ccc(CCCc2cc(Oc3c(I)cc(CCc4ncc[nH]4)cc3I)ccc2O)cc1`: the inhibition came to 1.08%.

In the case of `Cc1ccc(Nc2ccnc(Nc3ccc(C)c(F)c3)n2)cc1O`, the inhibition came out at 9.14%.

Turning to `O=C(Cn1c(SCc2cccc(F)c2F)cc(=O)c2ccccc21)N(CCn1ccnc1)Cc1ccc(-c2ccc(C(F)(F)F)cc2)cc1`, the inhibition is 5.51%.

With `Cc1ccc(CN2CCN(c3cc4c(cc3Cl)CCN4C(=O)Cc3ccc(NC(=O)c4ccc(C(F)(F)F)cc4)cc3)CC2)cc1`, the inhibition turned out to be 6.58%.

Regarding `COc1cc(CS(C)(=O)=O)ccc1Nc1nccc(-c2c(-c3cccc(NC(=O)c4c(F)cccc4F)c3)nn3ccccc23)n1`, the inhibition was determined as 13.5%.

On to `Cc1c2ccc(N(C)c3ccnc(Nc4ccc5c(c4)nc(NC(C)C)n5C)n3)cc2nn1C`, for which the inhibition was 0.46%.

`COc1ccc(CN2CCCN(Cc3cccc(NC(=O)c4cc5ccccc5s4)c3)CC2)cc1`: the inhibition was found to be 0.39%.

Take `CCc1ccccc1-c1csc(C(=O)NCC2CCN(Cc3ccc(C(C)(C)C)cc3)C2)c1` (stereo not given): the inhibition was found to be 6.04%.

As for `O=S(=O)(Nc1ccc(CCN2CCC(N3CCCCC3)CC2)cc1)c1ccc2ccccc2c1`, the inhibition was 4.91%.

Regarding `Cc1nnsc1C(=O)Nc1cccc(-c2ccc(-c3nc4ccccc4[nH]3)s2)c1`, the inhibition was determined as 1.8%.

As to `COc1ccc(CCNCCCCCCNCCc2ccccc2Cl)cc1OC`, the inhibition was determined as 1.25%.

`CCc1ccc(CN2CCC(NC(=O)c3ccc(-c4ccc(N(C)C)cc4)s3)CC2)cc1`: the inhibition worked out at 2.04%.

Turning to `N#Cc1ccc2c(c1)CCN(CCC1CCC(NC(=O)c3cc4ccc(Cl)cc4[nH]3)CC1)C2` (stereo not given), the inhibition is 1.73%.

In the case of `N#Cc1ccc(OCCN(Cc2ccccc2C(F)(F)F)c2ccc(C#N)c(C(F)(F)F)c2)cc1`, the inhibition turned out to be 10.1%.

On to `COc1cccc(-c2cc(C(=O)Nc3cc(Oc4ccc(O)cc4)cc([N+](=O)[O-])c3)on2)c1`, for which the inhibition is 9.09%.

Consider `Cc1cccc(CC(=N)NCCCCCCNC(=N)Cc2cccc(C)c2)c1`, for which the inhibition was determined as 0.27%.

As for `COc1cc(F)c2ncc(Cl)c(CCN3CCC(NCc4ccc5c(c4)OCCO5)CC3)c2c1`, the inhibition was 41.6%.

On to `COc1ccc2nc3cc(Cl)ccc3c(Nc3ccc(O)c(CNC(C)C)c3)c2c1`, for which the inhibition was 0.29%.

For the compound `NS(=O)(=O)c1ccccc1Nc1nc(Nc2ccc(N3CCOCC3)cc2)nc2c1CCC2`, the inhibition was found to be 11.1%.

Regarding `Cc1nc(C)c(CC(=O)Nc2cccc(-c3cccc(-c4nc5cccc(C)c5[nH]4)c3)c2)s1`, the inhibition was -1.73%.

For `CCNc1cc(C(=O)N[C@@H](Cc2ccccc2)[C@H](O)CNC(C)CC(C)C)c(F)c(N2CCCCS2(=O)=O)c1` (stereo not given in full), the inhibition turned out to be 2.89%.

`O=C(NC1CCC(N2CCC(O)(c3ccc(F)cc3)CC2)CC1)c1cc2ccccc2[nH]1` (stereo not given): the inhibition stood at 1.2%.

Consider `O=C(Nc1cc(=O)[nH]c2nc(-c3ccccc3)nn12)C1CCCCC1`, for which the inhibition amounted to 2.3%.

Consider `CC(C)CN(C)c1ncnc2c1nc(-c1cncc(C#N)c1)n2CCNCc1ccccc1`, for which the inhibition is 3.34%.

As for `Cc1ccc(NC(=O)c2ccc3ncccc3c2)cc1OC1CCN(Cc2ccsc2)CC1`, the inhibition amounted to 3.79%.

For another test, the target named is Hexose transporter 1 (Plasmodium falciparum) (UniProt O97467). Put plainly: ST_JUDE_LEISH: Cytotoxicity at 2uM final concentration against transgenic Leishmania Mexicana promastigotes LmPfHT that are glucose transport deficient and complemented with the Plasmodium falciparum hexose transporter. Activity is measured by DNA content using SYBR green in vitro. It is filed as functional.
With `Cc1cccc2nc(-c3ccc(-c4ccc(NC(=O)CN5CCN(C)CC5)cc4)s3)[nH]c12`, the inhibition is -1.98%.

Consider `O=C(/C=C/c1cccc(Br)c1)NCCCCCN1CCC(c2c[nH]c3ccccc23)CC1`, for which the inhibition was 2.1%.

Regarding `CC(C)CNCc1ccc(-c2ccc(CN(CCCN3CCN(C)CC3)C(=O)/C=C/c3ccccc3)cc2)cc1`, the inhibition was determined as 6.1%.

Consider `CN1CCN(C(=O)CN2CCC3(CCC2=O)NC(=O)c2ccccc2O3)CC1` (stereo not given), for which the inhibition worked out at 5.1%.

For the compound `CCOC(=O)C(C)(C)Oc1ccc(C(=C2CC(C)(C)CC(C)(C)C2)c2ccc(O)cc2)cc1`, the inhibition came out at 2.31%.

With `CC1CC(C)CN(CCCNc2ccc(C(=O)Nc3ccc(C(F)(F)F)cc3)cc2[N+](=O)[O-])C1` (stereo not given), the inhibition worked out at 0.64%.

As for `CC(C)C[C@H]1c2[nH]c3ccc(Cl)cc3c2CCN1C(=O)CCc1ccccc1`, the inhibition was 2.53%.

In the case of `CCOc1ccc2[nH]c(C)cc(=NN=Cc3cccnc3)c2c1`, the inhibition was found to be 6.06%.

Take `CN(C)c1cccc2c1nc(-c1ccc3c(c1)CCO3)n2CCNCc1ccccc1`: the inhibition came out at 8.56%.

On to `CCCS(=O)(=O)N1CCC(CO)(Cc2ccccc2C(F)(F)F)CC1`, for which the inhibition was found to be 3.09%.

For the compound `CCN(CC)CCN(Cc1ccc(-c2ccc(C(F)(F)F)cc2)cc1)C(=O)Cn1c(/C=C/c2ccco2)nc(=O)c2ccccc21`, the inhibition is -0.97%.

Consider `N#Cc1cc([N+](=O)[O-])ccc1-n1nc(C(N)=O)n(Cc2cccc(F)c2)c1=S`, for which the inhibition is 8.94%.

In the case of `C=C(C)Cn1cc(C2CCN(CCCCNC(=O)c3sc(-c4ccc(Cl)cc4Cl)nc3CO)CC2)c2ccccc21`, the inhibition is -1.73%.

Turning to `CC(C)CC(NC(=O)c1ccc(F)cc1)C(=O)N[C@H](/C=N/N1CCNC1=O)CC(C)C` (stereo not given in full), the inhibition turned out to be 4.41%.

Turning to `O=C(NCCCCCN1CCC(c2c[nH]c3ccccc23)CC1)Nc1ccc(I)c(Cl)c1`, the inhibition turned out to be 4.76%.

Regarding `Oc1ccc(CCCc2cc(Oc3c(I)cc(CCc4ncc[nH]4)cc3I)ccc2O)cc1`, the inhibition is -0.28%.

Regarding `Cc1ccc(Nc2ccnc(Nc3ccc(C)c(F)c3)n2)cc1O`, the inhibition stood at 12.6%.

With `O=C(Cn1c(SCc2cccc(F)c2F)cc(=O)c2ccccc21)N(CCn1ccnc1)Cc1ccc(-c2ccc(C(F)(F)F)cc2)cc1`, the inhibition was found to be 5.78%.

As for `Cc1ccc(CN2CCN(c3cc4c(cc3Cl)CCN4C(=O)Cc3ccc(NC(=O)c4ccc(C(F)(F)F)cc4)cc3)CC2)cc1`, the inhibition turned out to be 5.46%.

On to `COc1cc(CS(C)(=O)=O)ccc1Nc1nccc(-c2c(-c3cccc(NC(=O)c4c(F)cccc4F)c3)nn3ccccc23)n1`, for which the inhibition worked out at 20.7%.

On to `Cc1c2ccc(N(C)c3ccnc(Nc4ccc5c(c4)nc(NC(C)C)n5C)n3)cc2nn1C`, for which the inhibition amounted to 1.01%.

For `COc1ccc(CN2CCCN(Cc3cccc(NC(=O)c4cc5ccccc5s4)c3)CC2)cc1`, the inhibition was -0.1%.

As to `CCc1ccccc1-c1csc(C(=O)NCC2CCN(Cc3ccc(C(C)(C)C)cc3)C2)c1` (stereo not given), the inhibition is 4.94%.

Take `O=S(=O)(Nc1ccc(CCN2CCC(N3CCCCC3)CC2)cc1)c1ccc2ccccc2c1`: the inhibition was found to be 11.2%.

In the case of `Cc1nnsc1C(=O)Nc1cccc(-c2ccc(-c3nc4ccccc4[nH]3)s2)c1`, the inhibition was 1.37%.

For `COc1ccc(CCNCCCCCCNCCc2ccccc2Cl)cc1OC`, the inhibition is 0.29%.

For the compound `CCc1ccc(CN2CCC(NC(=O)c3ccc(-c4ccc(N(C)C)cc4)s3)CC2)cc1`, the inhibition is 1.82%.

With `N#Cc1ccc2c(c1)CCN(CCC1CCC(NC(=O)c3cc4ccc(Cl)cc4[nH]3)CC1)C2` (stereo not given), the inhibition was -0.22%.

On to `N#Cc1ccc(OCCN(Cc2ccccc2C(F)(F)F)c2ccc(C#N)c(C(F)(F)F)c2)cc1`, for which the inhibition is 9.42%.

For `COc1cccc(-c2cc(C(=O)Nc3cc(Oc4ccc(O)cc4)cc([N+](=O)[O-])c3)on2)c1`, the inhibition amounted to 8.76%.

Turning to `Cc1cccc(CC(=N)NCCCCCCNC(=N)Cc2cccc(C)c2)c1`, the inhibition was 0.31%.

On to `COc1cc(F)c2ncc(Cl)c(CCN3CCC(NCc4ccc5c(c4)OCCO5)CC3)c2c1`, for which the inhibition was 54.6%.

Regarding `COc1ccc2nc3cc(Cl)ccc3c(Nc3ccc(O)c(CNC(C)C)c3)c2c1`, the inhibition worked out at 0.43%.

`NS(=O)(=O)c1ccccc1Nc1nc(Nc2ccc(N3CCOCC3)cc2)nc2c1CCC2`: the inhibition worked out at 4.49%.

`Cc1nc(C)c(CC(=O)Nc2cccc(-c3cccc(-c4nc5cccc(C)c5[nH]4)c3)c2)s1`: the inhibition is -0.36%.

`CCNc1cc(C(=O)N[C@@H](Cc2ccccc2)[C@H](O)CNC(C)CC(C)C)c(F)c(N2CCCCS2(=O)=O)c1` (stereo not given in full): the inhibition was found to be 3.43%.

`O=C(NC1CCC(N2CCC(O)(c3ccc(F)cc3)CC2)CC1)c1cc2ccccc2[nH]1` (stereo not given): the inhibition amounted to 2.62%.

On to `O=C(Nc1cc(=O)[nH]c2nc(-c3ccccc3)nn12)C1CCCCC1`, for which the inhibition was 2.44%.

Consider `CC(C)CN(C)c1ncnc2c1nc(-c1cncc(C#N)c1)n2CCNCc1ccccc1`, for which the inhibition is 3.26%.

With `Cc1ccc(NC(=O)c2ccc3ncccc3c2)cc1OC1CCN(Cc2ccsc2)CC1`, the inhibition was determined as 3.4%.
